Laboratory results: PubChem BioAssay (NCI)
Compounds without any hit were thinned out: in the full panel of roughly 83,000, 20% have a hit.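 Testing used 96-well plates and a 48-hour single-concentration exposure. Example: -40 means 40% of the starting cells died.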 Unmarked numbers belong to inactive results. Calls of active or inactive are those of the source. How the source made its calls: active means growth percent below 10; inactive means the rest.

Experiments:
Experiment in all cases: NCI-60 one-dose screen, 48 h (100 = growth as untreated, 0 = no growth, -100 = all killed)
Details in all cases: 10 µM unless noted
T-47D breast = tested on: T-47D breast
BT-549 breast = tested on: BT-549 breast
MDA-MB-435 melanoma = tested on: MDA-MB-435 melanoma
SW-620 colon = tested on: SW-620 colon
MCF7 breast = tested on: MCF7 breast
HCT-116 colon = tested on: HCT-116 colon
HCC-2998 colon = tested on: HCC-2998 colon
KM12 colon = tested on: KM12 colon

Structure (SMILES) | growth (T-47D breast) | growth (BT-549 breast) | growth (MDA-MB-435 melanoma) | growth (SW-620 colon) | growth (MCF7 breast) | growth (HCT-116 colon) | growth (HCC-2998 colon) | growth (KM12 colon)
Cc1ccc(C2=Nc3c(N)ncnc3NC(c3ccc4c(c3)OCO4)C2)cc1 (stereo not given) | 70.5% | 61.4% | -34.5% (active) | 18.3% | 25.9% | 47% | 2.97% (active) | 35.3%
CCCCNc1ccc(C#N)c(OCCN(CC)CC)c1 | 104% | 98.2% | 104% | 109% | 93.8% | 104% | 108% | 112%
COc1cc(-c2nc(SCCC(C)C)nc(Nc3ccccc3Cl)c2C#N)cc(OC)c1OC | 81.5% | 88.4% | 96.6% | 102% | 85.7% | 89.3% | 109% | 96.3%
CC1(C)CC[C@]2(C(=O)O)CC[C@]3(C)C(=CC[C@@H]4[C@@]5(C)C/C(=C/O)C(=O)C(C)(C)[C@@H]5CC[C@]43C)[C@@H]2C1 | 61.9% | 88.6% | 69.7% | 12% | 29.5% | 12.7% | 50.5% | 15.7%
COc1ccc(/C=C2\COc3ccc(O)cc3C2=O)c(OC)c1OC | 64.7% | 72.3% | 24.9% | 38.9% | 24.5% | 70.8% | 86.4% | 44.3%
CCC(=C(c1ccc(OCCN2CCCC2)cc1)c1ccc(OCCN2CCCC2)cc1)c1ccc(Cl)cc1 | -41.6% (active) | 69.5% | -91.2% (active) | -77.7% (active) | -76% (active) | -81% (active) | -93.7% (active) | -74.2% (active)
C#CCOc1cccc(Nc2ncnc3ccc(NC(=O)CCl)cc23)c1 | -39.1% (active) | -68.9% (active) | -2.66% (active) | -27.1% (active) | -20.1% (active) | -51.3% (active) | -61.9% (active) | -51.4% (active)
C=CCn1c(SCC(=O)Nc2ccc(C(=O)/C=C/c3cc4cc(OC)ccc4nc3Cl)cc2)nnc1-c1ccc(Br)cc1 | 77.7% | 79.3% | 91.1% | 92% | 29.6% | -44% (active) | 95.1% | 84.7%
COc1cc2c(c(OC)c1OC)-c1ccc(OC)c(=O)cc1[C@@H](NC(=O)CCl)CC2 | 73.7% | -48.8% (active) | 8% (active) | 21.3% | 18.1% | -39.3% (active) | 5.69% (active) | -10.3% (active)
N#CC1C=CN(CC(N)=O)c2ccc3cccnc3c21 (stereo not given) | 90.9% | 102% | 102% | 104% | 85.8% | 94.8% | 106% | 105%
CCc1ccc(C(=O)/C=C/C23c4ccccc4C(c4ccccc42)C2C(=O)NC(=O)C23)cc1 (stereo not given) | 21.9% | -7.29% (active) | -46.6% (active) | 8.84% (active) | 16.6% | -40% (active) | 24.5% | 11.2%
O=C(c1cc2ccccc2o1)c1nn(-c2ccccc2)/c(=N/N=Cc2cn(-c3ccccc3)nc2-c2cc3ccccc3oc2=O)s1 | 92.9% | 108% | 81.1% | 97.1% | 83.1% | 89.8% | 104% | 96.5%
CSc1nc2sc3c(c2c(=O)n1-c1ccc([N+](=O)[O-])cc1)CCCCC3 | 89% | 102% | 97% | 95.4% | 86.2% | 84.4% | 104% | 101%
COc1cc(OC)cc(C2=C3CC[C@@H]4[C@H](CC[C@]5(C)C(=O)CC[C@@H]45)C3=CC3C(O)c4cccnc4N4C(=O)COC234)c1 (stereo not given in full) | 107% | 94.7% | 104% | 103% | 103% | 97% | 96.6% | 102%
CCCCCCCCCCCCCCCCCCOc1ccccc1CC(=O)OCC[N+]1(C)CCCC1 | 62% | 67% | 23.4% | 21.4% | 32.3% | 29.2% | 3.99% (active) | 13.3%
CN1CCN(Cc2ccc3c(NNC(=O)c4ccccc4)nc4cc(F)ccc4n23)CC1 | 24.7% | 49% | 28.1% | 25.3% | 13.9% | 27% | 32.1% | 20%
COc1cc(C(=O)n2nc(N3CCN(C)CC3)c3cc(N)ccc32)cc(OC)c1OC | 57.7% | 27.9% | -12% (active) | 30% | 11.6% | 7.66% (active) | 89.7% | 57.9%
CCOC(=O)CSc1ncnc2c1c(-c1ccccc1)c(-c1ccccc1)n2-c1ccc(C)cc1 | 9.51% (active) | 61.8% | 74.2% | 81.2% | 52.5% | 53.5% | 75.8% | 50.2%
O=C(/C=C/c1cn(-c2ccccc2)nc1-c1ccc([N+](=O)[O-])cc1)c1ccc(Cl)cc1 | 31.4% | 62.7% | 59.5% | -27.6% (active) | 25.4% | -12.6% (active) | -22% (active) | 41.8%
O=C1/C(=C/c2ccc(F)cc2)COc2ccc(O)c(O)c21 | 4.43% (active) | 3.57% (active) | 1.65% (active) | -44.8% (active) | 17.7% | -3.28% (active) | 19.9% | 1.7% (active)
CCN(CC)CCNC(=O)c1cn2ncnc(Oc3ccc(NC(=O)Nc4ccc(Cl)c(C(F)(F)F)c4)c(F)c3)c2c1C | 64.5% | 30.3% | -78.8% (active) | -62.1% (active) | -65% (active) | -79.3% (active) | -88.9% (active) | -30.5% (active)
CNC(=O)c1cc(Oc2ccc3c(c2)sc2nc(-c4cc(OC)c(OC)c(OC)c4)cn23)ccn1 | -4.73% (active) | 24% | 51.7% | 77.4% | 32.1% | 55.2% | 74.6% | 66.3%
CN1C(=O)N(C)C2Nn3c(s/c(=C\c4ccc(C(F)(F)F)cc4)c3=O)=NC21 (stereo not given) | 107% | 113% | 91.4% | 101% | 92% | 107% | 113% | 99.7%
O=C1CC(N2C(=O)/C(=C/C(Cl)=C\c3ccc([N+](=O)[O-])cc3)SC2=S)C(=O)N1c1ccc(Cl)cc1 (stereo not given) | 36.3% | -1.71% (active) | 3.02% (active) | 3.41% (active) | 18.1% | 8.7% (active) | -22.9% (active) | 12.4%
O=C1c2c(c3c4ccccc4[nH]c3c3ccc4ccccc4c23)C(=O)N1CCN1CCCCC1 | 13.6% | 78.9% | 67.2% | 30.5% | 17.1% | 23.1% | -0.0363% (active) | 48%
CNC(=O)c1c(NC(=O)c2ccc(C(F)(F)F)cc2)sc2c1CCC(=O)C2 | -15.2% (active) | -14.1% (active) | 0.84% (active) | -55.8% (active) | 0.392% (active) | -46.4% (active) | -39.3% (active) | -36.4% (active)
CC(=O)N1N=C(c2ccc(Nc3nc(Nc4ccc(Cl)cc4)nc(Nc4ccc(Cl)cc4)n3)cc2)CC1c1ccco1 (stereo not given) | 67.6% | 104% | 84.5% | 114% | 83% | 91.3% | 128% | 92.7%
COc1ccc(-c2cn(-c3cc(OC)c(OC)c(OC)c3)c(=O)n2C(C)=O)cc1 | 73.9% | 83.5% | 79.4% | 96.2% | 89% | 85% | 84.3% | 93.3%
O=C(Nn1c2c(sc1=Nc1ccccc1)C(=O)c1ccccc1C2=O)c1cc2ccc1CCc1ccc(cc1)CC2 | 71.1% | 67.9% | -72.5% (active) | 75.9% | 45.6% | 60.9% | 86.8% | 78.8%
N#Cc1c(-c2ccc(Cl)cc2)nc(SCC(=O)NC2=NN=C(c3ccccc3)CS2)[nH]c1=O | 41.4% | 91.3% | 29.5% | 91.6% | 47.8% | 80.6% | 89.6% | 83.8%
